In the library only some 18% were active in any assay of this set; here they are far more common.
TDP1 cell noCPT – qHTS for Inhibitors of human tyrosyl-DNA phosphodiesterase 1 (TDP1): qHTS in cells in absence of CPT; DT40 Tdp1-/- hTDP1 cells, no CPT, ATP luminescence, 48 h; Potency, µM (series often up to 46.2 µM), without a hit: at the top dose activity change, negative = growth inhibition, actives largely listed as inhibitors; 420,000 tested, 15% active; AID 686978, 2013; note: nearly all actives have a fitted effect of over 55% in size
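Growth of hTDP1-complemented DT40 Tdp1-knockout cells is measured by ATP luminescence after at least 48 hr compound exposure at 37 °C, with DMSO substituting for the 20 nM CPT used in the parallel screen.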
VDR inhibitor – inhibitors of human vitamin D receptor; P11473; VDR-SRC2-3 peptide fluorescence polarization, 2 h; Potency, µM, for inactives: max response, negative = inhibition, hits mostly inhibitors; 400,000 tested, 0.93% active; AID 504847
Target sequence (P11473 whole entry, looked up): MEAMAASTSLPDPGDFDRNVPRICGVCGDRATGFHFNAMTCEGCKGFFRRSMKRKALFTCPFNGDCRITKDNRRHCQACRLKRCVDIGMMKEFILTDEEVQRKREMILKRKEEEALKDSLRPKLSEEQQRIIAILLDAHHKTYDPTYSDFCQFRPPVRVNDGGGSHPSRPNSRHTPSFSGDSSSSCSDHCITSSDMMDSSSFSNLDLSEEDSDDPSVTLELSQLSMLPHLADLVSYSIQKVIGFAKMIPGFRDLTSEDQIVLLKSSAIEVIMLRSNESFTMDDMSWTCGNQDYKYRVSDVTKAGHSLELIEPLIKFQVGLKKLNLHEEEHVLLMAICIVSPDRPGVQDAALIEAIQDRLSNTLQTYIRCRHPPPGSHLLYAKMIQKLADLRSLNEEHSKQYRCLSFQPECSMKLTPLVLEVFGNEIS
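Compounds are added to VDR with labelled SRC2-3 coactivator peptide and held 2 h at room temperature. Inhibition of the VDR–peptide interaction is then read as a change in fluorescence polarization.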
PLK1 PBD block – PLK1 (human) polo-box domain binding inhibition | P53350 | Plk1 PBD binding of FITC phosphopeptide, fluorescence polarization | Potency, µM, for inactives: max response, negative = inhibition, most hits filed as inhibitors | 360,000 tested, 2.8% active | AID 720504; note: series mostly up to about 57 µM; nearly all actives have a fitted effect of over 65% in size
KAT2A inh – inhibitors of human GCN5L2 histone acetyltransferase. Potency, µM (top dose mostly 58.9 µM), without a hit: at the highest dose activity change, negative = inhibition, actives largely listed as inhibitors. Q92830. AID 504327. 390,000 tested, 0.21% active. GCN5L2 HAT assay, ThioGlo1 CoA-SH fluorescence
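Free CoA generated was detected with ThioGlo1 (50uM) fluorescence at Ex340nm/Em540nm, read immediately and after 20 min at room temperature. Enzyme, 20 nM in HEPES pH 7.5 buffer, saw compounds 15 min before adding 75uM H3(1-25) peptide and 70uM acetyl-CoA.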
TDP1 block – TDP1 (human) enzyme inhibition; Potency, µM (doses to about 130 µM), for inactives: at the highest dose activity change, negative = inhibition, most hits filed as inhibitors; recombinant TDP1, AlphaScreen DNA substrate cleavage; 350,000 tested, 0.28% active; Q9NUW8; AID 485290; note: nearly all actives have a fitted effect of over 40% in size
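Here, a 5' biotin and 3' phosphotyrosine-FITC DNA oligonucleotide reports Tdp1 activity: intact substrate bridges AlphaScreen beads, while cleavage leaves a 3' phosphate and drops signal. All incubations at room temperature.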
DT40 TDP1 CPT – growth inhibition of DT40 Tdp1-/-;hTDP1 cells with camptothecin (screen for TDP1 inhibitors); Potency, µM (titrated, usually from 46.2 µM), for the others: at the top dose activity change, negative = growth inhibition, most hits filed as inhibitors; chicken DT40 Tdp1-/-;hTDP1 cells + 20 nM CPT, ATP luminescence, 48 h; AID 686979; 420,000 tested, 12% active; note: nearly all actives have a fitted effect of over 55% in size
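Chicken DT40 Tdp1-/- cells complemented with human TDP1, 400 cells/well, exposed to compounds plus 20 nM camptothecin for at least 48 h at 37 C; viability read as ATP content by CellTiter-Glo luminescence.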
Numbers without * were called inactive; ? = inconclusive; / = no result shown; ! = not active in a repeat; [ ] = remark or other dose. Calls come from the whole dose curve; as a rule, active = well fitted curve in the direction sought with a large enough effect; inconclusive = small, poorly fitted or top-dose-only effect, or another doubt; inactive = no such curve, though single readings can be large; an effect the other way counts as inactive or inconclusive. % is set by controls: 0 for no effect and ±100 for the full control effect; potency is the fitted concentration of half-maximal effect.

SMILES	TDP1 cell noCPT	VDR inhibitor	PLK1 PBD block	KAT2A inh	TDP1 block	DT40 TDP1 CPT
CCc1ccc(NC(=O)COCc2cc(-c3ccc(F)cc3)on2)cc1	-10%	-7%	/	-4%	6%	-12%
CC1CC(C)CN(C(=O)CSc2nnc(-c3ccc(Cl)cc3)o2)C1 (stereo not given)	18µM*	-3%	-2%	-3%	5%	?
O=C(OCCN1C(=O)c2cccc3c(N4CCOCC4)ccc(c23)C1=O)c1ccc(Cl)cc1Cl	4.1µM*	7%	19µM*	-7%	/	3.7µM*
CCCCN(C(=O)c1ccc(C)cc1)c1c(N)n(CCC)c(=O)[nH]c1=O	5%	-5%	-10%	1%	0%	1%
CCOCc1c(C(=O)NCC(c2ccco2)N2CCCC2)oc2ccccc12 (stereo not given)	?	-13%	-18%	-2%	1%	23µM*
CC(=O)OC(C(=O)c1ccccc1)c1ccccc1 (stereo not given)	/	/	/	/	3%	/
Cc1ccc(-c2nn(C)c(=O)c3ccccc23)cc1CNC(=O)CSc1nc2ccccc2o1	?	-3%	27µM*!	-10%	4%	?
COc1ccc(S(=O)(=O)N(C)C[C@@H]2Oc3c(NS(C)(=O)=O)cccc3C(=O)N([C@@H](C)CO)C[C@H]2C)cc1	-12%	13%	-19%	-6%	3%	2%
COc1ccc(CNC(=O)c2cc(-c3ccc(C)c(C)c3)n[nH]2)cc1	16µM*	4%	/	-5%	0%	?
COc1ccc(-c2nnc(-c3cccnc3)o2)cc1OC	?	-15%	-9%	-7%	7%	12µM*
O=C(O)Cc1ccc(-c2ccccc2-c2ccccc2)cc1	21µM*	-14%	-19%	2%	3%	15µM*
COc1ccc2cc(CNC3CCS(=O)(=O)C3)c(-c3ccc(OC)c(OC)c3)nc2c1 (stereo not given)	-4%	/	/	/	/	4%[9.04 µM]
Cc1sc2ncnc(N3CCC(C(=O)NNC(=O)c4ccccc4Cl)CC3)c2c1C	21µM*	7%	-1%	0%	6%	15µM*
CC(C)COC(=O)NCCOC(=O)Nc1cccc(Cl)c1	16µM*	-15%	-21%	0%	3%	16µM*
Cc1cccc(N2CCN(C(=O)C3CCCN(S(=O)(=O)c4c(C)noc4C)C3)CC2)c1C (stereo not given)	23µM*	-6%	-6%	/	/	23µM*
Cc1c(CC(=O)N[C@H](C(=O)O)C(C)C)c(=O)oc2cc3c(cc12)CCC(C)(C)O3	23µM*	?	21µM*	-1%	/	?
Cc1nc2cc(Cl)ccc2c(=O)n1Cc1ccncc1	-1%	3%	-3%	9%	/	2%
CC(NC(=O)CCn1c(=O)c2cccn2c2ccc(F)cc21)c1ccccc1 (stereo not given)	-14%	2%	/	-9%	0%	-5%
COc1cc2c(c(Br)c1N)-c1cc(Br)c(N)cc1C2=O	-10%	/	-18%	/	/	-4%
CC(C)=NNc1nc(-c2ccccc2)c(C)s1	?	-16%	21µM*	-7%	6%	?
Cc1ccc(S(=O)(=O)N2[C@@H](c3ccc(C(C)C)cc3)C(C(=O)O)=C[C@H]2C(C)(C)C)cc1	-29%	3%	?	-4%	1%	?
CC(=O)C1=C(c2ccccc2)N(C(C)=O)n2c(nnc2C2CCCCC2)S1	4.6µM*	2%	/	-5%	3%	?
Cc1occc1C(=O)Nc1cccc(-c2nc(CNC(=O)c3ccc4ccccc4n3)c(C)o2)c1	6.5µM*	/	/	/	/	8.2µM*
COc1ccc(CC(=O)NC(C)c2ccc(S(N)(=O)=O)cc2)cc1S(=O)(=O)N1CCOCC1 (stereo not given)	-1%	-19%	-1%	-1%	3%	-3%
O=[N+]([O-])c1cccc(/C=N/n2c(C3CCCCC3)n[nH]c2=S)c1	16µM*	-5%	-26%	-1%	2%	?
SMILES	TDP1 cell noCPT	VDR inhibitor	PLK1 PBD block	KAT2A inh	TDP1 block	DT40 TDP1 CPT
O=C(Nc1cccc(C(F)(F)F)c1)c1cccnc1N1CCN(c2ccccc2)CC1	18µM*	0%	-3%	-14%	-7%	?
COc1ccc(Cn2nnnc2C(c2cc3ccc(OC)cc3[nH]c2=O)N2CCCCCC2)cc1 (stereo not given)	23µM*	-8%	-14%	-8%	4%	16µM*
O=C(CNc1cccc(S(=O)(=O)N2CCOCC2)c1)Nc1ccccc1F	7%	-5%	-3%	2%	3%	-9%
N=c1c2c(-c3ccccc3)c(-c3ccccc3)n(Cc3ccco3)c2ncn1CCN1CCOCC1	?	17%	24%	-6%	5%	?
COC(=O)[C@@]12OC[C@]34[C@H]([C@@H](O)[C@@H]1O)[C@@]1(C)C(=O)C(O[C@@H]5OC(CO)[C@@H](O)[C@@H](O)[C@@H]5O)=C[C@@H](C)[C@@H]1C[C@H]3OC(=O)[C@H](OC(=O)/C=C(\C)C(C)(C)OC(C)=O)[C@@H]24 (stereo not given in full)	3.3µM*	-3%	-10%	-4%	/	5.2µM*
COc1ccc(C(=O)N/C(=C\c2cn(C)c3ccccc23)C(=O)OCCN(C)C)cc1	-4%	9%	4%	-3%	/	-3%
COc1ccc(CC(O)CC2c3c(cc4c(c3OC)OCO4)CCN2C)cc1 (stereo not given)	?	2%	-6%	-8%	/	-14%
O=C(O)CCCC(=O)N1N=C(c2ccccc2)CC1c1cccs1 (stereo not given)	-9%	8%	-21%	-8%	0%	2%
C=CCCCC	/	/	/	/	12%	/
O=C(COc1ccc(NC(=O)c2cccs2)cc1)c1ccc(F)cc1	-9%	-2%	-10%	-4%	-7%	-9%
O=C(CN1CCN(c2ccccc2O)CC1)Nc1ccc([N+](=O)[O-])cc1Br	23µM*	0%	-6%	-3%	6%	?
Cc1ccccc1-c1nc(C(N)=O)c2c(n1)n(-c1ccc3c(c1)OCO3)c(=O)n2C	?	-20%	/	1%	1%	?
CC[C@H](C)N(C)C(=O)c1cc2ccccc2c(-c2ccccc2Cl)n1	30µM*	/	/	/	-4%[56.1 µM]	?

Compound activity (PubChem)
